# Results published in article PMC7862700, “An all-to-all approach to the identification of sequence-specific readers for epigenetic DNA modifications on cytosine”.
# Assays:
# Experiment in all cases: DAPPL (digital affinity profiling via proximity ligation, sequencing); 10 mM Tris-HCl pH 7.5, 50 mM NaCl, 1 mM DTT, 4% glycerol, room temperature, 30 min; GST-TFs on glutathione beads, 16-mer random dsDNA library, 0.1% formaldehyde crosslink after washing; high values mean tight binding
# Conditions in all cases: protein: recombinant; tags: N-terminal GST; dsDNA, one strand shown
# FLI1 = target: T1, FLI1 (Homo sapiens, UniProt Q01543 1-452)
# T1 sequence: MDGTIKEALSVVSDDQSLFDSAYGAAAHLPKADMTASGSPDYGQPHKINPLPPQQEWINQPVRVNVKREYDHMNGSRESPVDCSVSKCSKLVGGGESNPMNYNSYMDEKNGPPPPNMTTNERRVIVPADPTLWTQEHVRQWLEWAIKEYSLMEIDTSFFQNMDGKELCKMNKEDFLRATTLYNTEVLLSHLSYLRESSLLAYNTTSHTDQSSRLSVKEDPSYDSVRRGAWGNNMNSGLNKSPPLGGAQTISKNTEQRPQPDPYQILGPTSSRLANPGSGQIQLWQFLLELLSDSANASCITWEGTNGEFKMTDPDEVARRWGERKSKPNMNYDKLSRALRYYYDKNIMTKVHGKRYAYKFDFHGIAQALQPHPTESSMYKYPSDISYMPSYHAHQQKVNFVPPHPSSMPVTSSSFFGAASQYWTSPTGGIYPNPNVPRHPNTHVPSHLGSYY
# Outline: (§1)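 Human transcription factors fused to GST were expressed in yeast, captured on glutathione beads, given DNA barcodes and pooled with a GST-only negative control. Pools were incubated with 200 nmole of a 16-mer random double-stranded DNA library in Tris/NaCl/DTT/glycerol buffer at room temperature for 30 min. They were then washed, crosslinked with 0.1% formaldehyde, proximity-ligated (BsaI/T4 ligase, 1 h, 37 °C), PCR-amplified and sequenced on an Illumina NextSeq500. Binding signal is each 6-mer's read frequency for a factor divided by its frequency for the GST control.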
# ELK1 = target: T2, ELK1 (Homo sapiens, UniProt P19419 1-428)
# T2 sequence: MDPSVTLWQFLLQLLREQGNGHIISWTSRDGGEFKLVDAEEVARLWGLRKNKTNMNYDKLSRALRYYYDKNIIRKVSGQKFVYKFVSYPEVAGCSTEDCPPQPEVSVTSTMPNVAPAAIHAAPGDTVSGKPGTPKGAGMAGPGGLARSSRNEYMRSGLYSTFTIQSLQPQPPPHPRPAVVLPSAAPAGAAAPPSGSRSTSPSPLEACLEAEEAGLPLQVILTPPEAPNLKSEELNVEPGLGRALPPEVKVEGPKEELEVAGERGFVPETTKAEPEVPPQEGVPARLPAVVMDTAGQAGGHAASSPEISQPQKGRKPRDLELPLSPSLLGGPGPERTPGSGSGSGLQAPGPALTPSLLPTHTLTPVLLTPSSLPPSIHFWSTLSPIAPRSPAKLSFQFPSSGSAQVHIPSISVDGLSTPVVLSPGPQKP
# Outline: as §1
# GABPA = target: T3, GABPA (Homo sapiens, UniProt Q06546 1-454)
# T3 sequence: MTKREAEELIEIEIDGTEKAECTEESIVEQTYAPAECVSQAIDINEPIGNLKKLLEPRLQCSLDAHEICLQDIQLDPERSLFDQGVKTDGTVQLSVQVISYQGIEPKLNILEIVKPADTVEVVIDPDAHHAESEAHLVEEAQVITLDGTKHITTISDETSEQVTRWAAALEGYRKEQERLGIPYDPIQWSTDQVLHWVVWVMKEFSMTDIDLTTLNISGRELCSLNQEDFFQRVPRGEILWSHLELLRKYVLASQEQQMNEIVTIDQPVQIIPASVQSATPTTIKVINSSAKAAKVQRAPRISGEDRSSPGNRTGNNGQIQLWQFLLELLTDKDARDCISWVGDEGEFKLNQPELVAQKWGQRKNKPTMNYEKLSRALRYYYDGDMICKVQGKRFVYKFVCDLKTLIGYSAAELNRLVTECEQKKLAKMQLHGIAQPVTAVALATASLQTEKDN
# Outline: as §1
# ERG = target: T4, ERG (Homo sapiens, UniProt P11308 1-479)
# T4 sequence: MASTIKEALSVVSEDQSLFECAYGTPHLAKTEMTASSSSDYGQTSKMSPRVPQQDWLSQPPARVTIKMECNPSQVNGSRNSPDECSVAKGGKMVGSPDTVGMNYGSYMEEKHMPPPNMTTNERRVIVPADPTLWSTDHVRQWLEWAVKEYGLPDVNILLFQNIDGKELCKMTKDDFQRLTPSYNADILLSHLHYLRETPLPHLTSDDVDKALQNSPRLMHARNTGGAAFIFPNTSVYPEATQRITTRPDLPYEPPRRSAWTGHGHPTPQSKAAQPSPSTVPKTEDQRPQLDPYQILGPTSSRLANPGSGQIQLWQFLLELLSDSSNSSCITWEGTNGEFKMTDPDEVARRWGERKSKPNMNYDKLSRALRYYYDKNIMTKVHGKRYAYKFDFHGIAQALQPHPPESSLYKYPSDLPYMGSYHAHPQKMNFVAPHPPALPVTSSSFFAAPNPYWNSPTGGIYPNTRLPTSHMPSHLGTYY
# Outline: as §1
# ELF1 = ELF1 (Homo sapiens, UniProt P32519 1-619)
# Outline: as §1
# EHF = target: T5, EHF (Homo sapiens, UniProt Q9NZC4 1-300)
# T5 sequence: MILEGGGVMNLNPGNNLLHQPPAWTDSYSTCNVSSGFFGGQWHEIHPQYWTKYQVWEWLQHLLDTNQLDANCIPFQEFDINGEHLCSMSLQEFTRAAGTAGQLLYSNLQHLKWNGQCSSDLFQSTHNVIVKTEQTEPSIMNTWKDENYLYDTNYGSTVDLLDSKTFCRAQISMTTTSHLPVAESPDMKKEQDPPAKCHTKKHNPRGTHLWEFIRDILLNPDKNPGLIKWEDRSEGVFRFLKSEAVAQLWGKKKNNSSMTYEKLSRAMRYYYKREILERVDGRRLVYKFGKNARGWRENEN
# Outline: as §1
# SPI1 = SPI1 (Homo sapiens, UniProt P17947 1-270)
# Outline: as §1
# SPIB = SPIB (Homo sapiens, UniProt Q01892 1-262)
# Outline: as §1
# ELK3 = target: T6, ELK3 (Homo sapiens, UniProt P41970 1-407)
# T6 sequence: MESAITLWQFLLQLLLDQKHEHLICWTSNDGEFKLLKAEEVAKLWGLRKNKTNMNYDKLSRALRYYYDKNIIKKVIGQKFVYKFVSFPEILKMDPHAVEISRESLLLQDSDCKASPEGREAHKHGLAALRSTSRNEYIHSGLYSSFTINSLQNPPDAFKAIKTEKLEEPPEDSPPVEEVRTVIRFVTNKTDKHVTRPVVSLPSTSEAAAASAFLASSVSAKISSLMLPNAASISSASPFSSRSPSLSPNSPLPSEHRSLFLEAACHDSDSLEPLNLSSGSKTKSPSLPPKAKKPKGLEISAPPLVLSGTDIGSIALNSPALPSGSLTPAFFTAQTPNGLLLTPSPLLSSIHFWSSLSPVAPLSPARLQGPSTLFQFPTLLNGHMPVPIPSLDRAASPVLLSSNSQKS
# Outline: as §1
# FEV = target: T7, FEV (Homo sapiens, UniProt Q99581 1-238)
# T7 sequence: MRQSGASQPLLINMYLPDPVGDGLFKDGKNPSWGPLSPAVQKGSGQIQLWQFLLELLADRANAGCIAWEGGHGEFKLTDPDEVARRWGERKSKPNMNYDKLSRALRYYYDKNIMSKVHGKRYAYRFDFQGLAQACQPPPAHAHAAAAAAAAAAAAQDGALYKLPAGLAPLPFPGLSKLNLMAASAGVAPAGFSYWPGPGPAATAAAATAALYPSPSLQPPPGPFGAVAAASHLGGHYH
# Outline: as §1
# ETV5 = ETV5 (Homo sapiens, UniProt P41161 1-510)
# Outline: as §1
# SPIC = target: T8, SPIC (Homo sapiens, UniProt Q8N5J4 1-248)
# T8 sequence: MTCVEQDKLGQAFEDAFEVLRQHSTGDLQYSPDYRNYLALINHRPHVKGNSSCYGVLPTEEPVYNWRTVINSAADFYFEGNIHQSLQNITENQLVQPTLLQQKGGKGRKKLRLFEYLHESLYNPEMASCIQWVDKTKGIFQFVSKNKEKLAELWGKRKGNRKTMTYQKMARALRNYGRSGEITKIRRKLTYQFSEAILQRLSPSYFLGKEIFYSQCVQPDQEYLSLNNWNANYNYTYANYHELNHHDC
# Outline: as §1
# ELF4 = ELF4 (Homo sapiens, UniProt Q99607 1-663)
# Outline: as §1
# ELK4 = target: T9, ELK4 (Homo sapiens, UniProt P28324-2 1-405)
# T9 sequence: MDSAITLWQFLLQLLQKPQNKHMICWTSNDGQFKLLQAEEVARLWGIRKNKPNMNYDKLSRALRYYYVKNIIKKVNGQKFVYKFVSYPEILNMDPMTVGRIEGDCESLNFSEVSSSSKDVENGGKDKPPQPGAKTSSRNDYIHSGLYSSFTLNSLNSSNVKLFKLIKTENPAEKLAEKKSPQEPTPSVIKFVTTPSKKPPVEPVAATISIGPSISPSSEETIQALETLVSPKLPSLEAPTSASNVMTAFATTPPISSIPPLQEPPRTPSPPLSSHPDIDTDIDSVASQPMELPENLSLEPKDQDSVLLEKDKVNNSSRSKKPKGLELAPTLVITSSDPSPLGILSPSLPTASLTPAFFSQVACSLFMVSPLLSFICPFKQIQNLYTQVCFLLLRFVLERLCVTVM
# Outline: as §1
# ETV2 = target: T10, ETV2 (Homo sapiens, UniProt O00321 1-342)
# T10 sequence: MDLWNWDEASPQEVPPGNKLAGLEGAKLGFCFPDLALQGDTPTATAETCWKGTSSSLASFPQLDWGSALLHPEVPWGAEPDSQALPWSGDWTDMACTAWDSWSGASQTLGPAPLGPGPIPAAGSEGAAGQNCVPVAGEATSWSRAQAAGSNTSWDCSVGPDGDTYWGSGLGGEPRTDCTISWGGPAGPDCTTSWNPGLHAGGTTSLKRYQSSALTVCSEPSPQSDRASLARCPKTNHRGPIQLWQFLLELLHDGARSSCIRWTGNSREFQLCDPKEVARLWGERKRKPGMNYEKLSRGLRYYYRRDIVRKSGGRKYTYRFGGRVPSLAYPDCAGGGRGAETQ
# Outline: as §1
# ELF3 = target: T11, ELF3 (Homo sapiens, UniProt P78545 1-371)
# T11 sequence: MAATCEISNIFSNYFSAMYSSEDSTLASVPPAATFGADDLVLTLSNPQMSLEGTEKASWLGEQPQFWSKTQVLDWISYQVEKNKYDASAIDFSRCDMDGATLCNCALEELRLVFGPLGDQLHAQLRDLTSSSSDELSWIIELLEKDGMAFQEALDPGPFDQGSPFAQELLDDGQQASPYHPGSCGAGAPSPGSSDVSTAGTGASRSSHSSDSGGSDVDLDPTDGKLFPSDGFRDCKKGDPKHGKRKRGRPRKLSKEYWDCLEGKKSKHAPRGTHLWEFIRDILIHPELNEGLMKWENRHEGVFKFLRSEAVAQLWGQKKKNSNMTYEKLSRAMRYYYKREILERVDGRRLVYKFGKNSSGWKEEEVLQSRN
# Outline: as §1
# ETV1 = ETV1 (Homo sapiens, UniProt P50549 1-477)
# Outline: as §1
# Sequence of ELF4 (Q99607 whole entry): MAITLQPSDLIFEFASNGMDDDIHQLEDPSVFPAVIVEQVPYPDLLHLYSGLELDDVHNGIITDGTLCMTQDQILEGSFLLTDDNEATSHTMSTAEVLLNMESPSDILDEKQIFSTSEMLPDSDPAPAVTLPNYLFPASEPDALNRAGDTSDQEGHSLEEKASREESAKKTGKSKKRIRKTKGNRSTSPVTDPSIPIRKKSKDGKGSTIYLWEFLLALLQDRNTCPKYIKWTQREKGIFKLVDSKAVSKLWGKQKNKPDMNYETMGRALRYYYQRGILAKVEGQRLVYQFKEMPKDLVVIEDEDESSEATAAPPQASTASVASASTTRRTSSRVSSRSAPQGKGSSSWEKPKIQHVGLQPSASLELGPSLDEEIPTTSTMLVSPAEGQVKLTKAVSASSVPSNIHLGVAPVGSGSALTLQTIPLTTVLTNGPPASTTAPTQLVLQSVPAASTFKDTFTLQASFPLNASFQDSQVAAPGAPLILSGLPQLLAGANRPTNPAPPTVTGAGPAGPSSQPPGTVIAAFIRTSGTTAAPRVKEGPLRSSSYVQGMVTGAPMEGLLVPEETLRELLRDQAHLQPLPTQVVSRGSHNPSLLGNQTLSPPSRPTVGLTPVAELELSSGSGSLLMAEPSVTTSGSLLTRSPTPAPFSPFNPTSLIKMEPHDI
# Sequence of ELF1 (P32519 whole entry): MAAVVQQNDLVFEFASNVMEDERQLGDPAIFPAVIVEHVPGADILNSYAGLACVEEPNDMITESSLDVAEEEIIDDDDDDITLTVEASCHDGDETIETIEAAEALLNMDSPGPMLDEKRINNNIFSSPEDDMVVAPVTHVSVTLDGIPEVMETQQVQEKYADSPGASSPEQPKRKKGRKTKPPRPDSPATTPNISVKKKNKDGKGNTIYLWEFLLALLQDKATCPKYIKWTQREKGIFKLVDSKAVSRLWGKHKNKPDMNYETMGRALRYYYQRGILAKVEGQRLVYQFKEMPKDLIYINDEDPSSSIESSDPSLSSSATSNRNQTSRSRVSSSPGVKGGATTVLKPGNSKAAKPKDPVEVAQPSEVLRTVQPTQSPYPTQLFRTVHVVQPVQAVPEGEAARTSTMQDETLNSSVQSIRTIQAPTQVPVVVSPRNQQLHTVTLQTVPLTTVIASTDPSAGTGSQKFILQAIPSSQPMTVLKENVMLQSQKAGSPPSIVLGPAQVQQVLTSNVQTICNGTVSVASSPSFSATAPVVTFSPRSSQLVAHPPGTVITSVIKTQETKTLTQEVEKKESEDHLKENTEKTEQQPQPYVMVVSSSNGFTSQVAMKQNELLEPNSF
# Sequence of ETV1 (P50549 whole entry): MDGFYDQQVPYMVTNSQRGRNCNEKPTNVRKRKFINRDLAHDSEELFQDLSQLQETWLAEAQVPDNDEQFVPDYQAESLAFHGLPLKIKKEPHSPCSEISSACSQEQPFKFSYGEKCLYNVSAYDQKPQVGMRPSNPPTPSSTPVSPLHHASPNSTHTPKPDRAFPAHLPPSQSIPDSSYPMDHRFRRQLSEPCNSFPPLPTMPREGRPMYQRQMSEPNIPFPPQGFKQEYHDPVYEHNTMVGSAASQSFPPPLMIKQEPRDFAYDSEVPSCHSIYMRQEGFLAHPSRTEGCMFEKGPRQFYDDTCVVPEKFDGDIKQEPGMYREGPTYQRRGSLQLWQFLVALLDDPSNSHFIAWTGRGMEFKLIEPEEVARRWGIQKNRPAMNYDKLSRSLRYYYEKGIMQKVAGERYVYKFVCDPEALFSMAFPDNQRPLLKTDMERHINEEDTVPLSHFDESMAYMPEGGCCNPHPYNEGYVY
# Sequence of SPIB (Q01892 whole entry): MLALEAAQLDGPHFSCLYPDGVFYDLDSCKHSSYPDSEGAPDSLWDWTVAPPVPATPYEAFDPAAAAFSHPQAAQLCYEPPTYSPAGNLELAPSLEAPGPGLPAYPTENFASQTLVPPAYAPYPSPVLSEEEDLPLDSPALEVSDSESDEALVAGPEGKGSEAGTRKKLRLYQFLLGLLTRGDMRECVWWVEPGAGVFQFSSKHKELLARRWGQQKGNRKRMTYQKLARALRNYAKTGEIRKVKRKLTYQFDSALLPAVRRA
# Sequence of ETV5 (P41161 whole entry): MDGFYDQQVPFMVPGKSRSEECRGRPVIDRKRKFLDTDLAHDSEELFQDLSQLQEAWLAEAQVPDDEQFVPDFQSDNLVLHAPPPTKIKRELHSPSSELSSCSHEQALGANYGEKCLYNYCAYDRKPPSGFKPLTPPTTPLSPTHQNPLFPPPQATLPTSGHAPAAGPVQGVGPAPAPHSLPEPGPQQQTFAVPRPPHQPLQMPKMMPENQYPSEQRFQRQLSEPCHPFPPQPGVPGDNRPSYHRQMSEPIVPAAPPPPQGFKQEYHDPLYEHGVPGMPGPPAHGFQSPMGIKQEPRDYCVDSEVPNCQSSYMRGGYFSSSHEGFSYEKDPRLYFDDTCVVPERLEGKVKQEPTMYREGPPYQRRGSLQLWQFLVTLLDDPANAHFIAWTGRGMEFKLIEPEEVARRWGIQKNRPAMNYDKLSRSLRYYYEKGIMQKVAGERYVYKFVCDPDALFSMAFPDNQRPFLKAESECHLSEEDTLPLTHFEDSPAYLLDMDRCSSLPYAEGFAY
Sequence,binding signal (FLI1),binding signal (ELK1),binding signal (GABPA),binding signal (ERG),binding signal (ELF1),binding signal (EHF),binding signal (SPI1),binding signal (SPIB),binding signal (ELK3),binding signal (FEV),binding signal (ETV5),binding signal (SPIC),binding signal (ELF4),binding signal (ELK4),binding signal (ETV2),binding signal (ELF3),binding signal (ETV1)
CCTGCC,"1.17 fold enrichment (6-mer frequency, TF over GST control)","1.34 fold enrichment (6-mer frequency, TF over GST control)","1.25 fold enrichment (6-mer frequency, TF over GST control)","1.3 fold enrichment (6-mer frequency, TF over GST control)","1.31 fold enrichment (6-mer frequency, TF over GST control)","1.39 fold enrichment (6-mer frequency, TF over GST control)","1.28 fold enrichment (6-mer frequency, TF over GST control)","1.43 fold enrichment (6-mer frequency, TF over GST control)","1.13 fold enrichment (6-mer frequency, TF over GST control)","1.33 fold enrichment (6-mer frequency, TF over GST control)","1.34 fold enrichment (6-mer frequency, TF over GST control)","1.28 fold enrichment (6-mer frequency, TF over GST control)","1.28 fold enrichment (6-mer frequency, TF over GST control)","1.14 fold enrichment (6-mer frequency, TF over GST control)","1.26 fold enrichment (6-mer frequency, TF over GST control)","1.27 fold enrichment (6-mer frequency, TF over GST control)","1.26 fold enrichment (6-mer frequency, TF over GST control)"
GCGCCT,"1.09 fold enrichment (6-mer frequency, TF over GST control)","1.19 fold enrichment (6-mer frequency, TF over GST control)","1.11 fold enrichment (6-mer frequency, TF over GST control)","1.04 fold enrichment (6-mer frequency, TF over GST control)","1.1 fold enrichment (6-mer frequency, TF over GST control)","1.05 fold enrichment (6-mer frequency, TF over GST control)","1.12 fold enrichment (6-mer frequency, TF over GST control)","1.16 fold enrichment (6-mer frequency, TF over GST control)","1.05 fold enrichment (6-mer frequency, TF over GST control)","1.13 fold enrichment (6-mer frequency, TF over GST control)","1.07 fold enrichment (6-mer frequency, TF over GST control)","1 fold enrichment (6-mer frequency, TF over GST control)","1.07 fold enrichment (6-mer frequency, TF over GST control)","1.28 fold enrichment (6-mer frequency, TF over GST control)","1.13 fold enrichment (6-mer frequency, TF over GST control)","1.11 fold enrichment (6-mer frequency, TF over GST control)","1.17 fold enrichment (6-mer frequency, TF over GST control)"
